# Data taken from PubChem BioAssay AID504444 (National Center for Advancing Translational Sciences (NCATS), 2011).
# About 7,500 (2.1%) of roughly 360,000 compounds were called active. About 20% were inconclusive and are not listed. What follows is part of a selection rich in actives, with near analogues and random picks from the rest. Values without a mark were called inactive. The call rests on the fitted dose curve; in most records, active means well fitted inhibition curve with a large enough effect; inconclusive means small, poorly fitted or top-dose-only effect, or effect the other way; inactive means flat fitted curve, though single readings scatter.
# Assay: Nrf2 qHTS screen for inhibitors; further: nearly all actives have a fitted effect of over 60% in size
# Settings: A549 ARE-Fluc reporter, luciferase luminescence, 18-24 h; series mostly up to 46 µM; activity change, negative = inhibition: at the top concentration
# In short: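 Two sequential reads on A549 ARE_Fluc cells exposed to compound for 18-24 h: a CellTiter-Fluor fluorescence read for viability, then a luciferase luminescence read for Nrf2/ARE activity.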
# On the % scale 0 is the no-effect control and ±100 the full control effect; potency means the concentration at half of the fitted maximal effect.
SMILES,"activity change, negative = inhibition",Potency
COC(=O)c1c(NC(=O)C2CC(C)=C(C)CC2C(=O)O)sc2c1CCCCC2 (stereo not drawn),-3.38%,
CC1=NN(c2ccccc2)C(=O)C1C(=O)c1ccc([N+](=O)[O-])cc1 (stereo not drawn),,25.9 µM (active)
Cc1cc2c(s1)c1cnn(Cc3c(F)cccc3Cl)c(=O)c1n2C,16.9%,
Cc1ccc(CSc2nc3[nH]ncc3c(=O)[nH]2)cc1,2.03%,
O=C(Nc1ccc(F)cc1)c1ccc(S(=O)(=O)NCc2cccnc2)cc1,,18.4 µM (active)
CCc1nn(CC(=O)Nc2cc(C)cc(C)c2)c(=O)c2cc3sccc3n12,9.2%,
COc1ccc(NC(=O)C2CCCN(S(=O)(=O)c3cccc4cccnc34)C2)cc1 (stereo not drawn),,23.1 µM (active)
Cc1ccc(-c2cc(C(=O)Oc3ccccc3Cl)no2)cc1C,12.8%,
OCCNc1ncnc2oc(-c3ccco3)c(-c3ccco3)c12,3.43%,
CCN1CCC(N(Cc2ccc(F)cc2)C(=O)Nc2cc(C)ccc2C)CC1,0.308%,
Cc1nc(N2CCC(C)CC2)c2c(C)c(C(=O)Nc3cc(F)ccc3C)sc2n1,-18.6%,
COc1ccc(S(=O)(=O)N2CCCCC2)cc1NC(=O)C1CC(=O)N(c2ccc3c(c2)OCCO3)C1 (stereo not drawn),,23.1 µM (active)
CCOc1ccc(CNC(=O)CCc2c(C)nn(-c3ccc(N4CCCCC4)nn3)c2C)cc1,-4.23%,
COc1ccc(Cn2c(C(=O)O)c(CNCc3cccc(OC)c3)c3ccc(C)cc32)cc1,-21.6%,
CC(=O)c1cccc(S(=O)(=O)N2CCC(n3nnc4cc(F)ccc43)CC2)c1,-2.65%,
CC(=O)NCc1ccc(-c2csc(NC(=O)CCCc3nc4ccccc4c(=O)[nH]3)n2)cc1,4.73%,
CN(C(=O)CSc1nncc2ccccc12)C1CCCCC1,12.5%,
CCc1ccc(-n2c(SCc3cc(=O)n4cc(Br)ccc4n3)nc3[nH]ncc3c2=O)cc1,,16.4 µM (active)
Cc1cccc(C)c1NC(=O)COC(=O)c1ccccc1O,2%,
CC(=O)c1c(C)[nH]c(C(=O)OCC(=O)Nc2c(C)n(C)n(-c3ccccc3)c2=O)c1C,-19%,
Cn1c(=O)c2c(-c3ccccc3Br)n(Cc3ccccc3)cc2n(C)c1=O,-16.6%,
O=S1(=O)N=C(Oc2cccc(Br)c2)c2ccccc21,-1.46%,

SMILES,"activity change, negative = inhibition",Potency
CCOC(=O)/C(C#N)=C/c1ccc(N2CCCCC2)cc1,27.1%,
CCCCCn1c(CCNC(=O)c2ccc(F)cc2)nc2ccccc21,6.85% [at 9.27 µM],
O=S(=O)(c1ccccc1)N1CCc2ccccc21,-4.14%,
COc1ccc(-c2cc(NCc3ccc(F)cc3)n3cnnc3n2)cc1,-20.5%,
CN(CCc1ccccc1)C(=O)c1cccc(NC(=O)Cc2cccc(NC(=O)C3CCCN(C(=O)CCc4ccccc4)C3)c2)c1 (stereo not drawn),,23.1 µM (active)
CCOC(=O)C/C(C)=N\Nc1ccc([N+](=O)[O-])cc1[N+](=O)[O-],-12.2%,
COc1ccc(C(=O)C[n+]2ccc(C)cc2)cc1,3.08%,
CCOc1ccc(NC(=O)CCC(=O)N/N=C/c2ccc([N+](=O)[O-])s2)cc1,-11.9%,
CCCN(c1ccc(C(C)C)cc1)S(=O)(=O)c1c(C)[nH]c(=O)[nH]c1=O,,5.8 µM (active)
Cc1ccc(S(=O)(=O)n2nc(-c3ccc(Cl)cc3)nc2NCc2ccccc2)cc1,11.6%,
CCCc1nc2c(c(=O)c3ccccc3n2C)c(=O)n1C1CCCCCC1,,23.1 µM (active)
CSc1ncc(Sc2ccccc2)c(C(=O)O)n1,0.799%,
CCCn1c2ccccc2c2cnn(CC(=O)N(CC)c3cc(C)ccc3C)c(=O)c21,-4.38%,
NS(=O)(=O)c1ccc(CCNC(=O)NC2CCCCC2)cc1,2.98%,
Cc1ccccc1-c1nc2cc(NC(=O)c3cccc(OCCC(C)C)c3)ccc2o1,,6.51 µM (active)
COc1cc(Cl)ccc1Nc1ncc(C(=O)N2CCN(c3ccccc3OC)CC2)c2ccccc12,1.91% [at 9.27 µM],
O=C(O)c1ccc(Cn2c(SCc3ccc(F)cc3)nc3ccncc32)cc1,5.55%,
COc1ccc(N(C)S(=O)(=O)c2ccc3c(c2)CC(C)N3C(=O)C2CC2)c(OC)c1 (stereo not drawn),-21.9%,
CCOc1cccc2c1N[C@@H](c1ccc(C(=O)O)cc1)[C@H]1CC=C[C@@H]21,4.95%,
Cc1ccc(C(=O)c2ccc(N3CCN(C)CC3)c([N+](=O)[O-])c2)cc1,-7.25%,
Cc1ccc(CN(C(=O)COc2ccc(Cl)cc2C)C2CCS(=O)(=O)C2)o1 (stereo not drawn),10.4%,
Cc1cc(OCC(=O)NCC2(N(C)C)CCCCC2)cc(C)c1Cl,13.5%,

SMILES,"activity change, negative = inhibition",Potency
CCOc1ccccc1N(CC)C(=O)c1cc2ccc3cccnc3c2[nH]1,-16.9%,
CCn1cc(C(=O)NCc2ccc(C)cc2)c(=O)c2cc(S(=O)(=O)N3CCc4ccccc4C3)ccc21,5.14%,
CNC(=O)c1ccsc1NC(=O)c1ccc(S(=O)(=O)N2CCc3ccccc32)cc1,,16.4 µM (active)
Cc1ccc2nc(/C(C#N)=C/c3ccccc3F)[nH]c2c1,16.3%,
CCCNC(=O)c1ccc(N2CCC3(CC2)CC(c2ccc(Cl)cc2)=NO3)c([N+](=O)[O-])c1,,23.1 µM (active)
CCOC(=O)c1c(C)[nH]c(C)c1S(=O)(=O)N(C)CC(=O)N1CCN(c2ccccc2)CC1,-24.4%,
Cc1ccc2[nH]cc(CCNC(=O)C3CCCCC3)c2c1,-15.9%,
Cc1ccc(S(=O)(=O)N2CCN(c3nc(-n4cnc5ccccc54)nc4ccccc34)CC2)cc1,18.1%,
CNC(=O)c1ccsc1NC(=O)c1ccc(S(=O)(=O)N2CCOCC2)cc1,-27.8%,
CC[C@]12c3[nH]c4ccc(Cl)cc4c3CCN1C(=O)[C@@H](CC(=O)NCCN1CCOCC1)C[C@@H]2C(=O)N1CCN(C(=O)C2CC2)CC1,14.3%,
CCCn1c(C)cc(-c2csc(NC(=O)CCc3nc4ccccc4c(=O)[nH]3)n2)c1C,-5.04%,
CN(C)C(=O)CCc1ccc2c3c([nH]c2c1)[C@]1(CCc2ccccc2)[C@@H](C(=O)N2CCCCC2)C[C@H](CC(=O)NCCC2=CCCCC2)C(=O)N1CC3,0.72%,
O=C(CNC(=O)c1ccc(Cl)c(C(F)(F)F)c1)OC(C(=O)Nc1cc(C(F)(F)F)ccc1Cl)c1ccccc1 (stereo not drawn),17%,
Cc1ccc(CNc2ncnc3cc(-c4ccc5c(c4)OCO5)ccc23)o1,4.57%,
CCCCOc1ccc(CN2C(=O)C(=O)c3cc(Br)cc(C)c32)cc1OC,-12.3%,
COc1ccc(-n2c(SC)nc3sc4c(c3c2=O)CCN(C(C)=O)C4)cc1,1.06% [at 9.27 µM],
O=S(=O)(c1ccc(Br)cc1)c1nc(-c2ccccc2)oc1NCc1cccnc1,,20.6 µM (active)
CCC1([N+](=O)[O-])COC(c2ccc(C)cc2)OC1 (stereo not drawn),8.27%,
O=C(c1ccc(Cl)c(Cl)c1)N1CCCC1,5.79%,
COc1ccc(N2CCN(C(=O)C3CCCN(C(=O)c4cc5sccc5n4C)C3)CC2)cc1 (stereo not drawn),-16.8%,
O=C(CNS(=O)(=O)c1ccccc1)N1CCN(C(=O)c2ccco2)CC1,12.4%,
CC(C)OC(=O)c1ccc(NCc2cc(O)ccc2O)cc1Cl,16.7%,

SMILES,"activity change, negative = inhibition",Potency
CN(Cc1ccccc1)C(=O)c1ccc(COc2ccccc2)cc1,1.07%,
CC(C)Cn1c(-c2ccc(S(=O)(=O)N3CCOCC3)cc2)csc1=Nc1cc(Cl)ccc1Cl,-3.88%,
O=C(NC1CCCC1)C(=O)c1c[nH]c2ccccc12,19.9%,
COc1ccc(S(=O)(=O)N2CCOCC2)cc1NC(=O)CSc1nnc(NC2CC2)s1,-0.078%,
Cn1nccc1C(=O)NC1CCCc2c1cnn2-c1ccc(F)cc1F (stereo not drawn),,0.184 µM (active)
O=C1N(Cc2ccccc2)c2ccc(Cl)cc2C1(O)c1c[nH]c2ccccc12 (stereo not drawn),1.03%,
CCN(CC)S(=O)(=O)c1cccc(NC(=O)c2ccc(S(=O)(=O)N3CCCC3)cc2)c1,,23.1 µM (active)
O=[N+]([O-])c1ccccc1/C=C/CN1CCCC(CO)C1 (stereo not drawn),-4.92%,
O=C(c1ccc2c(c1)N(Cc1ccccc1)C(=O)c1ccccc1S2(=O)=O)N1CCCC1,-12.5%,
CCCCNc1nc2c(c(=O)n(C)c(=O)n2C)n1Cc1cccc(OC)c1,,5.8 µM (active)
COc1ccc(CNC(=O)C(NS(=O)(=O)c2cccc3nsnc23)C(C)C)cc1 (stereo not drawn),-4.3%,
C#CCOCCOCCOCCNc1nc(N2CCN(C(=O)Cn3cc(CCO)nn3)CC2)nc(N2CCN(C(=O)[C@H](CCCCN)n3cc(CCCC)nn3)CC2)n1,6.59%,
CC1CCCCC1NC(=O)/C(C#N)=C/C=C/c1ccccc1[N+](=O)[O-] (stereo not drawn),,16.4 µM (active)
COc1cc2c(-c3ccc4c(c3)OCO4)c(-c3ccsc3)oc(=O)c2cc1OC,-4.58%,
CC/C(=C\c1ccc(Cl)cc1)c1ccncc1,10.8%,
O=C1C=C(c2cccc(Cl)c2O)C[C@@H](c2ccc(F)cc2)C1,7.99%,
COc1cccc(CNS(=O)(=O)c2ccc3c(c2)CC(C)N3C(C)=O)c1 (stereo not drawn),-2.36%,
Cc1onc(-c2ccccc2Cl)c1C(=O)OCC(=O)c1ccccc1,-9.9%,
COc1ccccc1N1CCN(c2ccc(=O)n(CC(=O)NCc3ccc(OC(C)C)cc3)n2)CC1,-22.3%,
O=C(NCC1CCCCC1)c1cc(S(=O)(=O)N2CCCCC2)ccc1N1CCOCC1,-13.3%,
NC(=O)CC(NC(=O)Cc1ccc(Br)cc1)c1ccc(NC2CC3CCC2C3)c([N+](=O)[O-])c1 (stereo not drawn),,18.4 µM (active)
CC1CCCCC1NC(=O)NC(=O)COC(=O)C1=NN(c2ccccc2)C(=O)CC1 (stereo not drawn),-3.54%,
